Results: PubChem BioAssay (EPA / NIEHS)
Where “and” joins values, the source holds several entries; their conditions need not be identical. Identical values can stand only once. Some compounds were tested as several samples or in several runs, with calls that do not always agree. Calls of active or inactive are those of the source. The calls were made as follows: active = hit-call score of the fitted dose curve at least 0.9, where 1 is the maximum; inactive = score below 0.9.

Tests used:
[1] = read-out: Interleukin-1 alpha (IL1a), IL1A (gene 3552); experiment: BSK_KF3CT_IL1a: BioMAP Diversity Plus: KF3CT Assay for Interleukin-1 alpha (IL1a) Biomarker Activity (AID 2283070); conditions: primary human keratinocytes with fibroblasts; actives raise or lower the signal
Summary of the method: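 Primary skin co-culture (keratinocytes, foreskin fibroblasts), 24 h exposure; ELISA for IL-1a; bidirectional curve fit vs DMSO.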

[2] = read-out: TIMP metallopeptidase inhibitor 2 (TIMP2), TIMP2 (gene 7077); experiment: BSK_KF3CT_TIMP2: BioMAP Diversity Plus: KF3CT Assay for TIMP metallopeptidase inhibitor 2 (TIMP2) Biomarker Activity (AID 2283071); conditions: primary human keratinocytes with fibroblasts; actives raise or lower the signal
Summary of the method: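 Measurements come from ELISA detection of TIMP-2 at 24 hours in a dosed human keratinocyte and foreskin fibroblast co-culture. DMSO serves as negative control and baseline.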

[3] = read-out: Transforming growth factor beta 1 (TGFb1), TGFB1 (gene 7040); experiment: BSK_KF3CT_TGFb1: BioMAP Diversity Plus: KF3CT Assay for Transforming growth factor beta 1 (TGFb1) Biomarker Activity (AID 2283072); conditions: primary human keratinocytes with fibroblasts; actives raise or lower the signal
Summary of the method: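 TGF-b1 ELISA on a 24 h dosed co-culture of human keratinocytes and foreskin fibroblasts; cytotoxicity tracked in parallel cultures by SRB staining.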

[4] = read-out: C-C motif chemokine 2 (Homo sapiens) (UniProt P13500); experiment: BSK_KF3CT_MCP1: BioMAP Diversity Plus: KF3CT Assay for Monocyte Chemoattractant Protein 1 (MCP1/CCL2) Biomarker Activity (AID 2283073); conditions: primary human keratinocytes with fibroblasts; actives raise or lower the signal
Summary of the method: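 Biomarker MCP-1 is measured by ELISA in primary human keratinocytes co-cultured with foreskin fibroblasts, 24 h after chemical treatment; DMSO serves as the negative control and activity baseline.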

[5] = read-out: Matrix Metallopeptidase 9 (MMP9), MMP9 (gene 4318); experiment: BSK_KF3CT_MMP9: BioMAP Diversity Plus: KF3CT Assay for Matrix Metallopeptidase 9 (MMP9) Biomarker Activity (AID 2283074); conditions: primary human keratinocytes with fibroblasts; actives raise or lower the signal;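 as to AC50: MMP9 protein level quantified by ELISA in the co-culture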
Summary of the method: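 ELISA read-out of MMP-9 at 24 h post-dosing in a co-culture of human skin keratinocytes and foreskin fibroblasts. Gain or loss of signal was fitted in both directions against DMSO.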

CD40, CD40 (gene 958) [6] = experiment: BSK_LPS_CD40: BioMAP Diversity Plus: LPS Assay for CD40 Biomarker Activity (AID 2283076); conditions: primary human HUVEC with PBMC; actives raise or lower the signal
Summary of the method: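 Using a multiplexed primary human co-culture (umbilical vein endothelium plus PBMC), CD40 was read by ELISA 24 h after dosing, with cytotoxicity tracked by sulforhodamine B staining of parallel cultures and activity fitted bidirectionally versus DMSO.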

[7] = read-out: E-selectin (Homo sapiens) (UniProt P16581); experiment: BSK_LPS_Eselectin: BioMAP Diversity Plus: LPS Assay for Eselectin Biomarker Activity (AID 2283077); conditions: primary human HUVEC with PBMC; actives raise or lower the signal
Summary of the method: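 Dose chemical onto LPS-driven HUVEC/PBMC co-culture; after 24 h, run ELISA for E-selectin; fit up- and down-going responses relative to DMSO control.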

[8] = read-out: Interleukin-8 (IL8), CXCL8 (gene 3576); experiment: BSK_LPS_IL8: BioMAP Diversity Plus: LPS Assay for Interleukin-8 (IL8) Biomarker Activity (AID 2283078); conditions: primary human HUVEC with PBMC; actives raise or lower the signal
Summary of the method: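 In this LPS system, chemical-treated human umbilical vein endothelium/PBMC co-cultures were harvested at 24 h for IL-8 ELISA.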

[9] = BSK_LPS_SRB: Viability Assessment in the BioMAP Diversity Plus: LPS Assay (AID 2283079); conditions: primary human HUVEC with PBMC;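 also: total protein by sulforhodamine B absorbance as a cytotoxicity measure; measured one day after compound addition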
Summary of the method: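 Cytotoxicity endpoint in human endothelial–PBMC co-culture: 24 h exposure, then SRB (0.1%) staining, 560 nm read.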

[10] = read-out: Interleukin-1 alpha (IL1a), IL1A (gene 3552); experiment: BSK_LPS_IL1a: BioMAP Diversity Plus: LPS Assay for Interleukin-1 alpha (IL1a) Biomarker Activity (AID 2283080); conditions: primary human HUVEC with PBMC; actives raise or lower the signal
Summary of the method: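 Primary human HUVEC and PBMC co-culture stimulated with LPS is dosed and harvested at 24 h. Both increases and decreases in ELISA-measured IL-1a are scored relative to DMSO.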

[11] = BSK_LPS_PGE2: BioMAP Diversity Plus: LPS Assay for Prostaglandin E2 (PGE2) Biomarker Activity (AID 2283082); conditions: primary human HUVEC with PBMC; actives raise or lower the signal;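 as to AC50: secreted prostaglandin E2 measured by ELISA in LPS-stimulated co-culture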
Summary of the method: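 Primary human endothelial cells and blood mononuclear cells, co-cultured with LPS, receive test chemical; PGE2 ELISA follows at 24 h, with SRB-stained parallel cultures flagging cytotoxicity.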

[12] = read-out: Macrophage colony-stimulating factor (MCSF), CSF1 (gene 1435); experiment: BSK_LPS_MCSF: BioMAP Diversity Plus: LPS Assay for Macrophage colony-stimulating factor (MCSF) Biomarker Activity (AID 2283083); conditions: primary human HUVEC with PBMC; actives raise or lower the signal
Summary of the method: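 Bidirectional fit versus DMSO of ELISA-measured M-CSF in co-cultured human umbilical vein endothelial cells and PBMC, sampled 24 h after dosing.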

[13] = read-out: Tissue Factor, F3 (gene 2152); experiment: BSK_LPS_TissueFactor: BioMAP Diversity Plus: LPS Assay for Tissue Factor Biomarker Activity (AID 2283084); conditions: primary human HUVEC with PBMC; actives raise or lower the signal
Summary of the method: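 Read-out: CD142 ELISA, 24 h. System: LPS-driven human endothelial/PBMC co-culture. Analysis: up- or down-signal fitted against DMSO.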

[14] = read-out: Tumor necrosis factor (Homo sapiens) (UniProt P01375); experiment: BSK_LPS_TNFa: BioMAP Diversity Plus: LPS Assay for Tumour Necrosis Factor alpha (TNFa) Biomarker Activity (AID 2283085); conditions: primary human HUVEC with PBMC; actives raise or lower the signal;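 as to AC50: TNFa protein level quantified by ELISA in the co-culture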
Summary of the method: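 ELISA-based TNFa endpoint in a human endothelial–PBMC co-culture sampled 24 h post-exposure. Curves were fitted in both directions using DMSO as baseline of activity.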

[15] = read-out: Vascular cell adhesion molecule 1 (VCAM1), VCAM1 (gene 7412); experiment: BSK_LPS_VCAM1: BioMAP Diversity Plus: LPS Assay for Vascular cell adhesion molecule 1 (VCAM1) Biomarker Activity (AID 2283086); conditions: primary human HUVEC with PBMC; actives raise or lower the signal
Summary of the method: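 Measured by ELISA: VCAM-1 in LPS-activated HUVEC/PBMC co-cultures 24 h after treatment. Values reflect bidirectional fitting with DMSO as baseline.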

CD38, CD38 (gene 952) = experiment: BSK_SAg_CD38: BioMAP Diversity Plus: SAg Assay for CD38 Biomarker Activity (AID 2283087); conditions: primary human HUVEC with PBMC; actives raise or lower the signal
Summary of the method: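 Measures CD38 on a human endothelial/PBMC co-culture driven by SEB and TSST-1, 24 h after compound exposure, using ELISA with fluorescence detection; DMSO defines baseline for bidirectional curve fitting.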

CD40, CD40 (gene 958) [16] = experiment: BSK_SAg_CD40: BioMAP Diversity Plus: SAg Assay for CD40 Biomarker Activity (AID 2283088); conditions: primary human HUVEC with PBMC; actives raise or lower the signal
Summary of the method: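 Endpoint derived by fitting increases or decreases versus DMSO controls. CD40 is detected by fluorescence ELISA in a human vascular co-culture of endothelium and PBMC at 24 h.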

CD69, CD69 (gene 969) = experiment: BSK_SAg_CD69: BioMAP Diversity Plus: SAg Assay for CD69 Biomarker Activity (AID 2283089); conditions: primary human HUVEC with PBMC; actives raise or lower the signal;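 as to AC50: cell surface CD69 protein quantified by ELISA with fluorescence detection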
Summary of the method: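 ELISA, fluorescence read-out: CD69 on human umbilical vein endothelial cell + PBMC co-culture, 24 h post-dosing. Gain or loss of signal fitted bidirectionally against DMSO baseline.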

[17] = read-out: Monocyte Chemoattractant Protein-1 (MCP1), CCL2 (gene 6347); experiment: BSK_LPS_MCP1: BioMAP Diversity Plus: LPS Assay for Monocyte Chemoattractant Protein-1 (MCP1) Biomarker Activity (AID 2283081); conditions: primary human HUVEC with PBMC; actives raise or lower the signal
Summary of the method: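 Values derive from bidirectional fitting against DMSO of ELISA-measured MCP-1 in a human primary endothelial and mononuclear cell co-culture, 24 h after chemical addition under LPS activation.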

[18] = read-out: urokinase plasminogen activator (uPA), PLAU (gene 5328); experiment: BSK_KF3CT_uPA: BioMAP Diversity Plus: KF3CT Assay for urokinase plasminogen activator (uPA) Biomarker Activity (AID 2283075); conditions: primary human keratinocytes with fibroblasts; actives raise or lower the signal
Summary of the method: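 Skin co-culture (keratinocytes + foreskin fibroblasts), human primary; 24 h post-dose; uPA by ELISA; gain/loss fit vs DMSO baseline.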

Measured: AC50

Sequence of E-selectin (Homo sapiens) (P16581 whole entry, looked up): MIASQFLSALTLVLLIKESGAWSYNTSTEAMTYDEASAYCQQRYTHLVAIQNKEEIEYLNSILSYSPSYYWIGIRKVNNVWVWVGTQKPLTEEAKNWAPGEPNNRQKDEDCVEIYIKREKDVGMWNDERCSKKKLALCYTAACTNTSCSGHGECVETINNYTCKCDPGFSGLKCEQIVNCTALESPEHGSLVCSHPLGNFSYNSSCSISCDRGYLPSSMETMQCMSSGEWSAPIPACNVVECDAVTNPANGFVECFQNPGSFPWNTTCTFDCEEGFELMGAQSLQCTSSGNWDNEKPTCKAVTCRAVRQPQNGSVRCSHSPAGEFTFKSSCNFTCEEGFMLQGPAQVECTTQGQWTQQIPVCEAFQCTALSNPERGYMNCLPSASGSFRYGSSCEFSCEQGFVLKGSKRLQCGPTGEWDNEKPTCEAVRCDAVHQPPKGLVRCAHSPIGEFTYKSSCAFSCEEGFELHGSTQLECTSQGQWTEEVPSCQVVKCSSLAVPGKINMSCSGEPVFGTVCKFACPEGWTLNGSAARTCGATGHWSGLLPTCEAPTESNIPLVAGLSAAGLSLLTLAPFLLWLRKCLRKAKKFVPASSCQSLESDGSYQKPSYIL
Sequence of Tumor necrosis factor (Homo sapiens) (P01375 whole entry, looked up): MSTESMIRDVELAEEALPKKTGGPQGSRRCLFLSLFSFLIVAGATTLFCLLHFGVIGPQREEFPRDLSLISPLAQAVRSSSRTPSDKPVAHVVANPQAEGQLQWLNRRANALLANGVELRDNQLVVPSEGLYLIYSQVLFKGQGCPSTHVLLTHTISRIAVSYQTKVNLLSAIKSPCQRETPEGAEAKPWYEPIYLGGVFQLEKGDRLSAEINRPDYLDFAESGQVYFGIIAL

Oc1ccc(Nc2ccccc2)cc1
active: [1] 5.84 µM | [3] 20 µM | CD40, CD40 (gene 958) [6] 20 µM | [11] 0.668 µM | [15] 20 µM | CD38, CD38 (gene 952) 20 µM | CD40, CD40 (gene 958) [16] 8.57 µM | CD69, CD69 (gene 969) 14 µM
not listed: [17] | [18]
inactive: all other assays above

FC(F)(F)C(F)(F)C(F)(F)C(F)(F)C(F)(F)C(F)(F)C(F)(F)I
inactive: [1] | [2] | [4] | [5] | CD40, CD40 (gene 958) [6] | [7] | [8] | [9] | [10] | [11] | [12] | [13] | [14] | [15] | CD38, CD38 (gene 952) | CD40, CD40 (gene 958) [16]
active: [5] 244 nM

CCCCNc1ccccc1
not listed: [17] | [18]
inactive: all other assays above

CCCCCCCOC(=O)c1ccccc1C(=O)OCCCCCCC
not listed: CD69, CD69 (gene 969) | [18]
inactive: all other assays above

OCCCC(F)(F)C(F)(F)C(F)(F)C(F)(F)C(F)(F)C(F)(F)C(F)(F)F
inactive: [10] | [11]
active: [1] 24 µM and 43.8 µM | [2] 14.7 µM and 37 µM | [4] 27.3 µM and 42.9 µM | [5] 20 µM and 45 µM | [18] 22.8 µM and 47.2 µM | CD40, CD40 (gene 958) [6] 45.6 µM and 45.1 µM | [7] 50.6 µM and 43.6 µM | [8] 53.5 µM and 54.5 µM | [9] 54 µM and 46.2 µM | [10] 46 µM | [12] 46 µM and 47.8 µM | [13] 49.9 µM and 45.5 µM | [14] 48 µM and 25.8 µM | [15] 51.4 µM and 43.6 µM | CD38, CD38 (gene 952) 47.1 µM and 49.3 µM | CD40, CD40 (gene 958) [16] 48 µM and 50.1 µM | CD69, CD69 (gene 969) 42.4 µM and 41.7 µM

O=S(=O)(O)C(F)(F)C(F)(F)C(F)(F)C(F)(F)C(F)(F)C(F)(F)C(F)(F)F
not listed: [3]
inactive: all other assays above

FC(F)(F)C(F)(F)C(F)(F)C(F)(F)C(F)(F)CCI
not listed: [3] | CD69, CD69 (gene 969)
inactive: all other assays above

CC(=O)Nc1ccc(N=Nc2cc(C)ccc2O)cc1
active: [1] 20 µM | [15] 5.06 µM | CD38, CD38 (gene 952) 7.17 µM
not listed: CD69, CD69 (gene 969) | [17] | [18]
inactive: all other assays above

O=C(O)C(F)(F)C(F)(F)C(F)(F)C(F)(F)C(F)(F)C(F)(F)C(F)(F)C(F)(F)C(F)(F)C(F)(F)C(F)(F)C(F)(F)F
active: [1] 4.28 µM and 3.91 µM | [12] 20.4 µM and 21.6 µM | CD40, CD40 (gene 958) [16] 21.1 µM and 16.7 µM
not listed: [3] | CD69, CD69 (gene 969)
inactive: all other assays above
